Compound activity as filed in PubChem.
Apoferritin bind – qHTS Assay for Identification of Novel General Anesthetics | Ferritin light chain (Equus caballus), P02791 | apoferritin/1-aminoanthracene competitive binding, fluorescence | Potency, µM (top dose mostly 77.5 µM), for the others: top-dose activity change, negative = displacement, hits mostly inhibitors | hit rate 0.074% among 350,000; further: potency means the concentration at half of the fitted maximal effect; on the % scale 0 is the no-effect control and ±100 the full control effect; nearly all actives have a fitted effect of over 20% in size
Target sequence (P02791 2-175 limits assumed): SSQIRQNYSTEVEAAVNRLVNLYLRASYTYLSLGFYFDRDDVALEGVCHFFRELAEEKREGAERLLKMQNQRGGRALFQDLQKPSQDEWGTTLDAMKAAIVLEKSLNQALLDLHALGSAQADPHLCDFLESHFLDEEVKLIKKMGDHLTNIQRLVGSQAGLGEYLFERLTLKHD
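Concentration-response curves derived by four-parameter Hill fitting of normalized fluorescence, where compounds displaced 1-AMA from 10 uM horse apoferritin following a brief 10 min room-temperature incubation; propofol titration acted as positive control.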
PKM2 act – qHTS Assay for Activators of Human Muscle isoform 2 Pyruvate Kinase; Pyruvate kinase PKM (Homo sapiens), P14618; purified PKM2, Kinase-Glo ATP luminescence, activation; response scale: 0% is enzyme alone, no compound; Potency, µM (series often up to 57.5 µM), for the others: at the top dose activation, actives largely listed as activators; hit rate 0.34% among 260,000; AID 1631, 2009; further: potency means the concentration at half of the fitted maximal effect; on the % scale 0 is the no-effect control and ±100 the full control effect; nearly all actives have a fitted effect of over 55% in size
Target sequence (P14618 whole entry, looked up, canonical isoform): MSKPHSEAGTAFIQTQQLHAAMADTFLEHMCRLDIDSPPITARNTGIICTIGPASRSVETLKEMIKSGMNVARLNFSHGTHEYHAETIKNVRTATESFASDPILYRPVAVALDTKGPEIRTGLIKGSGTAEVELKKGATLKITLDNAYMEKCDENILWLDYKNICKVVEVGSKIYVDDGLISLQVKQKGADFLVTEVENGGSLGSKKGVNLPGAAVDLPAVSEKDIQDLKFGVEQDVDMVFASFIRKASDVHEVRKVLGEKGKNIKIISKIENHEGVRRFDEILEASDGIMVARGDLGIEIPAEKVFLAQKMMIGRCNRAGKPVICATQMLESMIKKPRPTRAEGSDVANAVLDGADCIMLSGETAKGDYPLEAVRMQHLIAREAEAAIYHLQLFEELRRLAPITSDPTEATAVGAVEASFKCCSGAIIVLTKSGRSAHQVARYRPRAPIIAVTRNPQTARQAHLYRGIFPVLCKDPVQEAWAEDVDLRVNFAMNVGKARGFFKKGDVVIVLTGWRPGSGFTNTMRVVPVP
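Purified hPK-M2 (>95% pure) converted ADP (0.1 mM final) to ATP with 0.5 mM PEP in 50 mM imidazole pH7.2, KCl, MgCl2, Tween 20, BSA; 1 h at room temperature. ATP detected by Kinase-Glo luminescence.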
IL2 activator – qHTS of IL-2 Activators | activation, % (series mostly up to about 46 µM) | AID 652025, 2013 | IL-2 activation reporter assay, cell-based qHTS; stimulated with anti-CD3/CD4/CD28 beads; in transgenic mouse T cells | hit rate 0.065% among 360,000; in the data active means activation above about 50%; inconclusive means mostly about 30% to 49%; further: 0% is about no effect
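Unstimulated transgenic mouse T cells; 60-min compound exposure; bead-based TCR/CD4/CD28 stimulation; 18 h culture, 37 degrees C; dual fluorescence (EGFP, DsRed) plate cytometry.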
BRCA1 expr up – qHTS Assay to Identify Small Molecule Activators of BRCA1 Expression; MCF7-BRCA1-FFLuc reporter, luminescence, 48 h; response scale: scaled: vehicle 0%, 10 µM genistein 100%; Potency, µM (series often up to 46.1 µM), without a hit: at the highest dose activation, most hits filed as activators; hit rate 1.1% among 380,000; AID 624202, 2012; further: potency means the concentration at half of the fitted maximal effect; nearly all actives have a fitted effect of over 80% in size
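MCF7 cells carrying a BRCA1-firefly luciferase reporter (2000 cells/well, phenol-red free MEM) were attached for 2 h at 37 °C, then given compounds for 48 h. Luminescence was read 15 min after luciferase reagent; activity normalized to genistein (10 microM) and DMSO.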
a7 integrin act – qHTS for Activators of Integrin-Mediated Alleviation for Muscular Dystrophy; hit rate 0.064% among 350,000; Potency, µM (series often up to 38.3 µM), without a hit: at the highest dose activation, most hits filed as activators; AID 624291, 2012; alpha7betagal myoblasts, beta-gal FDG fluorescence, 48 h;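 further: potency means the concentration at half of the fitted maximal effect; 100% = response of the positive control SU9516; nearly all actives have a fitted effect of over 60% in size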
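alpha7betagal+/- myoblasts (passage 13, 250/well) treated 48 h at 37C with compounds at 1:260 dilution of DMSO stock. Lysed, then beta-galactosidase activity read as FDG fluorescence (ex 480/em 540) after 30 min, with pre-read for autofluorescence.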
Numbers without * were called inactive; i = inactive; ? = inconclusive; nt = no result shown; ! = repeats disagree; [ ] = remark or other dose. Hits are enriched below; roughly 1.3% of the tested compounds scored in any of these assays. Unless noted, the call rests on the fitted dose curve; in most records, active means well fitted curve in the direction sought with a large enough effect; inconclusive means small, poorly fitted or top-dose-only effect, or another doubt; inactive means no such curve, though single readings can be large; an effect the other way counts as inactive or inconclusive.

SMILES	Apoferritin bind	PKM2 act	IL2 activator	BRCA1 expr up	a7 integrin act
CN(C)c1cc(F)c(C=O)cc1F	nt	nt	nt	12%	nt
O=c1oc(-c2ccc(C(F)(F)F)cc2)nn1Cc1cc(Cl)ccc1O	-21%	nt	nt	nt	nt
CN(C)/[N+]([O-])=N\Oc1cc(OC(=O)c2ccc(N)cc2)c([N+](=O)[O-])cc1[N+](=O)[O-]	nt	nt	nt	-7%	nt
CCOc1ccc(Nc2cc(C)c3ccccc3n2)cc1	10%	nt	-3	10µM*	-14%
COc1ccc2nc(C)cc(NCc3ccc(F)cc3)c2c1	10%	5%	65*	-35%	-61%
O=c1c(-c2ccc(O)cc2)coc2cc(OC3OC(CO)C(O)C(O)C3O)ccc12 (stereo not given)	-2%	-5%	-1	6.3µM*	-20%
Fc1ccc(Cc2cn3cc(-c4ccc(Cl)cc4)nc3s2)cc1	0%	nt	nt	0.89µM*	nt
Cc1ccc(OCCn2cnc3ccccc3c2=O)c([N+](=O)[O-])c1	5%	2%	-1	4.5µM*	-6%
CN(C)c1ccc(/C=C/c2ncnc3ccccc23)cc1	nt	nt	nt	50%	nt
Cc1cccc(-n2nnnc2SCn2nnc3ccccc3c2=O)c1	?	16µM*	-2	34%	-34%
Cc1sc(NC(=O)/C=C/c2ccco2)c(C(=O)O)c1C	-3%	0%	8	2.2µM*	4%
c1ccc(CCNc2nc(-c3cccnc3)cs2)cc1	-3%	-6%	3	8.9µM*	?
COC(=O)c1ccc(C(NC(=O)OCc2ccccc2)/C(I)=C/[C@@H](C)C(=O)NCc2ccc(OC)c(O)c2)cc1 (stereo not given in full)	2%	3%	nt	nt	nt
O=C1CN(C(=O)COc2ccc([N+](=O)[O-])cc2Cl)c2ccccc2N1	nt	nt	0	11µM*	?
Cc1ccccc1OCC1CNC(=O)O1 (stereo not given)	-7%	-32%	-2	3%	-2%
NCCNCCN	2%	nt	nt	nt	nt
COc1ccccc1OCCNC(=O)C(=O)c1c[nH]c2ccccc12	2%	-3%	1	4%	0%
O=S(=O)(Nc1ccc(Cc2ccncc2)cc1)c1cccs1	?	26%	-1	-7%	13%
CCc1cccc(CC)c1NC(=S)NCCc1c(C)[nH]c2ccccc12	-4%	-2%	-1	-36%	-48%
CCc1ccc(NC(=O)NC2CCCCCCC2)cc1	-1%	2%	-2	?	?
Cc1ccc(S(=O)(=O)N2CCN(S(=O)(=O)c3ccc4c(c3)OCCO4)CC2)cc1	-7%	?	0	-4%	7%
COC(=O)C(NS(N)(=O)=O)C(C)C (stereo not given)	3%	nt	nt	nt	nt
CN(N=O)c1ccc(C=C2C=Cc3ccccc32)cc1	nt	nt	0	?	18%
COc1ccc(C(=O)/C=C/C(=O)N(CC(=O)NCCC(C)C)Cc2cccs2)c(O)c1	?	22µM*	-1	-49%	0%
NC(=O)COc1ccccc1/C=C1/SC(=O)N(CC(=O)N2CCc3ccccc3C2)C1=O	?	20µM*	0	-28%	-17%
SMILES	Apoferritin bind	PKM2 act	IL2 activator	BRCA1 expr up	a7 integrin act
Clc1ccccc1OCc1nnc(-c2ccccc2Br)o1	?	-6%	0	4µM*	-7%
CN(CCc1ccccc1)C(=O)c1cc(COc2ccc(F)cc2Cl)on1	-17%	nt	-2	13µM*	5%
CC(C)(C)c1ccc(-c2nc(SCC(=O)Nc3ccc(Cl)cc3)[nH]c(=O)c2C#N)cc1	?	nt	nt	5%	nt
Cc1ccc2oc(-c3ccc(C)c(NC(=O)COc4ccc(Cl)cc4C)c3)nc2c1	nt	nt	nt	12%	nt
CN(c1ccc(C(=O)Nc2ccc3c(c2)OCO3)cc1)S(C)(=O)=O	-6%	-19%	1	6.3µM*	17%
Cc1ccc(S(=O)(=O)Nc2ccc3c(c2)n(C)c(=O)n3C)cc1	-9%	10%	-1	-66%	?
C/C=C\C=C\C(=O)N1CC2(CC(c3cccc(NC(=O)COc4ccc(Cl)cc4)c3)=NO2)C[C@H]1C(N)=O (stereo not given in full)	-13%	16µM*	0	0%	-1%
N#C/C(=C/c1ccc(-c2ccc(S(N)(=O)=O)cc2)o1)c1nc2ccccc2s1	-5%	-5%	71*	-63%	-10%
O=C(Nc1cccc(Cl)c1)OCC#CCCl	-7%	nt	nt	nt	nt
O=C1CC(c2ccco2)CC2=C1C(c1ccccc1)n1nc(C(F)(F)F)nc1N2 (stereo not given)	-22%	4.5µM*	3	-12%	-18%
Cc1ccc(S(=O)(=O)N2CCN(C(=O)CCn3nc(C)c(C)c3C)CC2)cc1	-3%	14µM*	7	-1%	30%
COc1cc(OC)c2c(c1C(CCN1CCN(c3ccccc3)CC1)c1ccc(N(C)C)cc1)OC(=O)CC2c1ccc(N(C)C)cc1 (stereo not given)	12%	nt	nt	nt	nt
Cc1nc(SCC(=O)c2ccccc2)c(C#N)c(-c2ccco2)c1C(=O)NCc1ccco1	?	25µM*	1	-39%	-32%
CC(=O)NC(Cc1ccc(O)cc1)C(=O)NCC(N)C(=O)c1ccccc1 (stereo not given)	nt	nt	nt	29%	nt
COc1ccccc1CNC(=O)c1ccc2c(c1)nc(C)n2-c1cccc(C)c1	200%	nt	nt	nt	nt
CC(=O)c1cccc(Nc2ncnc3ccc(Br)cc23)c1	6%	nt	-1	-49%	?
COc1ccc(-c2nc3ccc(NC(C)=O)cc3c(=O)n2Cc2ccccc2)cc1COc1ccc(NC(C)=O)cc1	nt	nt	nt	15%	nt
COc1ccc(-c2cn3cccc(C)c3n2)cc1Br	-3%	-11%	0	3.5µM*	26%
Cc1nnc2sc(SCc3ccccc3Cl)nn2c1=O	?	7.1µM*	-2	17%	19%
Cn1cnc2cc(NCc3ccccc3Cl)ccc21	-13%	nt	0	7.9µM*	-6%
Cc1ccc(NC(=O)CCC(=O)c2cccs2)c(Br)c1	?	-1%	-3	6.3µM*	-2%
COc1ccccc1NC(=O)N(Cc1ccco1)Cc1cc2ccc(C)c(C)c2[nH]c1=O	-9%	16µM*	-1	-72%	-18%
COc1ccc(CSc2nnc(C)s2)cc1F	-14%	0%	1	4.5µM*	-9%
CC(=O)c1cccc(NC(=O)c2cnn3ccccc23)c1	-7%	-8%	-3	3.5µM*	8%
COC(=O)c1c(-c2ccccc2)csc1N1C(=O)Nc2ccccc2N1O	-3%	-17%	3	7.9µM*	-3%
O=C(NCc1ccccc1)c1ccc(-c2ccccc2F)o1	5%	2%	-3	11µM*	9%
C(=Nc1cnc2ccccc2c1)c1ccncc1	nt	nt	nt	35%	nt
O=C(NCc1ccccn1)Nc1ccc(Br)cc1	-1%	0%	3	32%	20%
O=c1c2c3c(sc2ncn1/N=C/c1ccco1)CCCC3	?	5%	-1	18%	-1%
C=CCn1c(NCc2ccc(OC)cc2O)nc2ccccc21	-9%	6%	0	13µM*	5%
